Measured values: PubChem BioAssay (NCI)
About 79,000 compounds went through this panel and 15% of them were active in at least one assay; those are over-represented in the sample as a whole. Values without a mark were called inactive. The source made the active and inactive calls. Cut-off read from the data, not from the text of the source: active = growth inhibition above about 70%; inactive = the rest.

Key:
[1] = NCI Yeast Anticancer Drug Screen. Data for the rad50 strain (AID 155);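 note: 0% = growth of vehicle-only cultures of the same strain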; details: S. cerevisiae rad50 strain growth inhibition; at 50.0 µM; active compounds read high
In short: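 Vehicle-treated cultures provide the reference for the growth inhibition reported for compound-exposed, repair-deficient yeast.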

[2] = NCI Yeast Anticancer Drug Screen. Data for the mec2-1 strain (AID 157); details: S. cerevisiae mec2-1 strain, at 50.0 µM, active compounds read high
In short: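 Each compound was tested on mec2-1 yeast, a strain altered in DNA damage repair or cell cycle control. Growth inhibition is reported relative to vehicle.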

[3] = NCI Yeast Anticancer Drug Screen. Data for the sgs1 mgt1 strain (AID 161);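 note: 0% = growth of cultures given vehicle only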; details: S. cerevisiae sgs1 mgt1 strain, at 50.0 µM, active compounds read high
In short: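 Inhibition of yeast growth, normalised to vehicle-treated controls, is reported for a strain bearing genetic alterations in DNA damage repair.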

[4] = NCI Yeast Anticancer Drug Screen. Data for the cln2 rad14 strain (AID 165);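 note: 0% = growth equal to vehicle treated cultures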; details: S. cerevisiae cln2 rad14 strain, at 50.0 µM, active compounds read high
In short: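 Test compounds were added to cln2 rad14 yeast cultures; inhibition of growth was then determined by comparison with vehicle treatment.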

[5] = NCI Yeast Anticancer Drug Screen. Data for the bub3 strain (AID 167); details: S. cerevisiae bub3 mutant strain, at 50.0 µM, active compounds read high
In short: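 Mutant yeast screening strain plus compound; vehicle-treated cultures serve as the 0% inhibition reference.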

[6] = NCI Yeast Anticancer Drug Screen. Data for the mlh1 rad18 strain (AID 175); details: S. cerevisiae mlh1 rad18 strain growth inhibition; at 50.0 µM; active compounds read high
In short: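 Inhibition values reflect reduced growth of mutant yeast versus vehicle-treated controls following compound exposure; the mutations affect DNA damage repair.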

Row | SMILES | growth inhibition [1] | growth inhibition [2] | growth inhibition [3] | growth inhibition [4] | growth inhibition [5] | growth inhibition [6]
1 | Cc1nc2cc(N)c(Cl)cc2[nH]1 | -6.5% | 14.8% | 9.95% | -7.15% | 10.5% | -0.6%
2 | Cc1cc2nccnc2cc1C | -48.8% | -65.8% | -31.4% | -3.4% | -65.5% | -23.2%
3 | COC(=O)Cc1ccccn1 | 0.4% | -18.9% | 1.4% | 14.5% | -21.5% | 22.4%
4 | CCOC(=O)c1ccc(-n2nc(C)cc(Cl)c2=O)cc1 | 1.3% | -11.2% | 10.8% | -43% | 20.4% | -4.8%
5 | CC[n+]1ccc(/C=C\c2c(Cl)cccc2Cl)cc1 | -1.45% | -17.6% | 5.65% | 3% | 7.8% | 12.1%
6 | CC(=O)c1sc2c(c1OC(=O)c1ccc(Cl)cc1)c(=O)n(-c1ccccc1)c(=S)n2-c1ccccc1 | 9.55% | -8.9% | -11.2% | 7.95% | 11.9% | 9.05%
7 | COc1ccc(-c2oc3cc(OC)c(OC)c(OC)c3c(=O)c2O)cc1O | 62.5% | 50.5% | 77.6% (active) | 44.8% | 65.4% | 70.2% (active)
8 | C[C@]12CC[C@H](OC3CCCCO3)CC1=CC[C@@H]1C2CC[C@]2(C)/C(=N/OCCC#N)CCC12 (some centres undefined) | 16.9% | 15.2% | -3.85% | -49.4% | 3.3% | 28.1%
9 | COc1cc2ccnc(C#N)c2cc1OCc1ccccc1 | -60.1% | -12.3% | -10.7% | -6.15% | -14.2% | -31.3%
10 | CNC1(C(=O)O)CCCCC1 | -0.35% | -4.65% | -2% | 4.6% | 4.85% | -2.2%
11 | c1ccc2c(c1)ncc1cccn12 | 5.15% | -10.9% | 0.65% | 3.45% | 7.7% | 1.25%
12 | CCOC(=O)C(=O)/C(=C/N1CCNC1=S)C(=O)OCC | -28.6% | -9.05% | -26.8% | 32.4% | -4.35% | -25.9%
13 | NCC(=O)NCC(=O)NCC(=O)NCC(=O)NCC(=O)NCC(=O)O | 26.1% | 16.4% | 0.4% | -38.6% | -3.5% | -3.65%
14 | CCCCCCCCCCCOCCC1C(C(C)OCCN2CCCC2)OC2OC(C)(C)OC21 (centres undefined) | 91.5% (active) | 92.8% (active) | 90.5% (active) | 90.4% (active) | 88.2% (active) | 89% (active)
15 | C=CCNC(=S)N/C=C\c1c(C(=O)O)cc([N+](=O)[O-])cc1[N+](=O)[O-] | -7.85% | -24.1% | -31.2% | -23.2% | 3.2% | 5.6%
16 | Nc1ccc(N(S(=O)(=O)c2ccccc2)S(=O)(=O)c2ccccc2)nc1 | 27.4% | 6.3% | 11.1% | -4.45% | 2.25% | 17.7%
17 | CC(=O)Nc1ccc(C)cc1[N+](=O)[O-] | -29.6% | 1.15% | -29.2% | -29.9% | -42.5% | -43.2%
18 | Cc1ccc(S(=O)(=O)N/N=C(/c2ccccc2)c2ccsc2C)cc1 | 6.7% | 37.3% | 37% | 24.2% | 41.3% | 53.4%
19 | COc1cccc(/C=C/C(=O)c2sc(C(N)=S)nc2C)c1O | 14.2% | 1.7% | 5.2% | 25.9% | -3.75% | 7.6%
20 | O=C(c1ccccc1)C(c1ccccc1)S(=O)(=O)N1CCCC1 (centres undefined) | -4.65% | 5.65% | 21.6% | -1.4% | 12.7% | 26.9%

Row | SMILES | growth inhibition [1] | growth inhibition [2] | growth inhibition [3] | growth inhibition [4] | growth inhibition [5] | growth inhibition [6]
21 | CCOc1ccc(CO)cc1 | 8.5% | 0.2% | 8.55% | 34% | -8.95% | -38.8%
22 | O=c1ccn(C2OC(CF)C(O)C2O)c(=O)[nH]1 (centres undefined) | 1.8% | -2.85% | -1.4% | 9.05% | 0.7% | -9.9%
23 | CCCCCCCCCC1OCCCO1 | -14.3% | 0.15% | 12.2% | -0.1% | -4.5% | -16.3%
24 | CC(C)OC(=O)NCc1cccs1 | -10.1% | -2.6% | 6.7% | -92.8% | 1.7% | -11.1%
25 | CC(=O)OC(C)C(O)C(O)C(/C=C/C1CC=CC(=O)O1)OC(C)=O (centres undefined) | 32.2% | 9.45% | 23.6% | 10.6% | 19.6% | 11.8%
26 | O=C(/C=C/c1cccs1)c1ccc([N+](=O)[O-])cc1 | -59% | -58.7% | -27.6% | -6.3% | -23.1% | -21.6%
27 | O=C(c1nc2ccc([N+](=O)[O-])cc2[nH]c1=O)C(O)c1ccc([N+](=O)[O-])cc1 (centres undefined) | -1.9% | -6.2% | 12.9% | 10.1% | -25.4% | 31.5%
28 | CCOC(=O)C(C)(C)Oc1ccc2c(-c3ccc(Cl)cc3)cc(=O)oc2c1 | 9.05% | -5.1% | -2.5% | 7.65% | -11.9% | 2.55%
29 | Cc1c[n+]2c(C)cccc2n1C | 10.9% | 27.9% | 27.1% | -26.2% | -8.05% | 3.65%
30 | CN1CSCC1C(=O)O (centres undefined) | 13% | -3.25% | -8.45% | -39.4% | -9.1% | 11.8%
31 | CC(C)SC(CC(O)C(O)COC(=O)c1ccccc1)SC(C)C (centres undefined) | -8.05% | -0.15% | 6.15% | -8.35% | -4.7% | 17.8%
32 | Cc1nc(C)c(N2CCN(C(=O)NC(CCC(=O)O)C(=O)O)CC2)c(=O)[nH]1 (centres undefined) | -80.7% | 8.95% | -28.3% | 18.4% | -1.25% | -40.6%
33 | C=C(C)C(=O)OCCOCCOCCOC(=O)C(=C)C | 8.4% | -19.2% | -9.75% | 3% | -7.7% | 4.5%
34 | C=C1C(=O)OC2/C=C(\C)C(O)CC(O)C(C)(O)CC(OC(=O)/C(C)=C/C)C12 (centres undefined) | -0.7% | -25.2% | -10.4% | 14.1% | 6.5% | -10.8%
35 | CN(C)c1ccccc1C1CCCCCC1O (centres undefined) | 15.8% | 6.1% | 17.9% | 20.1% | -22.3% | 8.95%
36 | ClCCOc1ccc2ccccc2c1 | 13.4% | -6.1% | 0.55% | 4.05% | 0.5% | 12.1%
37 | O=C1CSC=C(c2ccccc2)O1 | 4.45% | 4.4% | -4.7% | -40.8% | -0.5% | -19.4%
38 | CCOC(=O)c1ccc(N=C(N)N)cc1 | 23% | 9.85% | 19.8% | 11% | 17.2% | 19.6%
39 | CC(=O)c1ccccc1NS(=O)(=O)c1ccc2nc(C)n(NS(=O)(=O)c3ccccc3C(C)=O)c(=O)c2c1 | 43.5% | 19.6% | -5.25% | 7.2% | 4.55% | 28.6%
